# Data as given in the supplement of paper PMC13380429.
# Tested on: Vero E6 infected with SARS-CoV-2
# Assay: inhibition of SARS-CoV-2 cytopathic effect; higher = more antiviral protection, active = above 15
# Settings: 8.33 nM; 48 h
row,SMILES,inhibition of SARS-CoV-2 cytopathic effect
1,CC(C)(C)[C@H]1CC[C@H](CC2=C(O)C(=O)c3ccccc3C2=O)CC1 [buparvaquone],3.57% (inactive)
2,CN(C)CCn1cc(S(=O)(=O)c2cccc(F)c2)c2cccnc21,5.65% (inactive)
3,COCCc1ccc(OCC(O)CNC(C)C)cc1 (stereo not drawn) [metoprolol],1.22% (inactive)
4,CNC(=O)[C@H]1O[C@@H](n2cnc3c(NCc4cccc(I)c4)ncnc32)[C@H](O)[C@@H]1O,0.13% (inactive)
5,O=C(c1ccc(Nc2nccc(-c3cc4ccccc4s3)n2)cc1)N1CCC(N2CCCC2)CC1,3.16% (inactive)
6,O=C(O)CCNc1cc(N2CCc3ccccc3CC2)nc(-c2cccnc2)n1,0.62% (inactive)
7,COc1ccc2c(c1)[C@]13CCCC[C@@H]1[C@H](C2)N(C)CC3 [dextromethorphan],-0.37% (inactive)
8,CC[C@@]1(O)C(=O)OCc2c1cc1n(c2=O)Cc2cc3ccccc3nc2-1 [camptothecin],1.92% (inactive)

# Same assay, conditions: 100 nM; 48 h
row,SMILES,inhibition of SARS-CoV-2 cytopathic effect
1,COc1cc(OCc2cccc(-c3ccccc3)c2C)cc(OC)c1CN1CCCC[C@H]1C(=O)O [PD1-PDL-inhibitor-1],5.72% (inactive)
2,N#CCC(=O)c1ccccc1,0.67% (inactive)
3,CC(C)(C)C(=O)C(Oc1ccc(Cl)cc1)n1ccnc1 (stereo not drawn) [climbazole],-1.59% (inactive)
4,CCCC[C@H](NC(=O)[C@@H]1[C@@H]2[C@H](CN1C(=O)[C@@H](NC(=O)NC1(CS(=O)(=O)C(C)(C)C)CCCCC1)C(C)(C)C)C2(C)C)C(=O)C(=O)NC1CC1 [narlaprevir],0.06% (inactive)
5,CNC1CCCN(c2c(F)cc3c(=O)c(C(=O)O)cn(C4CC4)c3c2OC)C1 (stereo not drawn) [balofloxacin],1.91% (inactive)
6,C[C@]12CCC(=O)C=C1CC[C@@H]1[C@@H]2CC[C@@]2(C)[C@H]1CC[C@]2(O)C(=O)CO [cortodoxone],1.21% (inactive)
7,O=C1N=C2SCCN2C(=O)C1Cc1ccc(Cl)cc1 (stereo not drawn) [nuclomedone],0.26% (inactive)
8,Cc1ccccc1NC(=N)Nc1ccccc1C [ditolylguanidine],-1.06% (inactive)
9,CS(=O)(=O)c1cccc(CNc2nc(Nc3ccc4c(c3)CCC(=O)N4)ncc2C(F)(F)F)c1,0.06% (inactive)
10,O=C(Nc1ccc(S(=O)(=O)Nc2nccs2)cc1)C(c1ccccc1)c1ccccc1,2.47% (inactive)
11,OC[C@H]1O[C@@H](Oc2ccc(O)cc2)[C@H](O)[C@@H](O)[C@@H]1O [arbutin],0.6% (inactive)
12,CN[C@H](CC(C)C)C(=O)N[C@H]1C(=O)N[C@@H](CC(N)=O)C(=O)N[C@H]2C(=O)N[C@H]3C(=O)N[C@H](C(=O)N[C@H](C(=O)O)c4cc(O)cc(O)c4-c4cc3ccc4O)[C@H](O)c3ccc(c(Cl)c3)Oc3cc2cc(c3O[C@@H]2O[C@H](CO)[C@@H](O)[C@H](O)[C@H]2O[C@H]2C[C@](C)(N)[C@H](O)[C@H](C)O2)Oc2ccc(cc2Cl)[C@H]1O,-0.56% (inactive)
13,CN1CCC(c2c[nH]c3ccc(O)cc23)CC1,0.58% (inactive)
14,O=C(NCc1ccccc1)OCCO [buramate],-10.9% (inactive)
15,CCCN(C/C=C/I)[C@H]1CCc2ccc(O)cc2C1 [7-hydroxy-PIPAT],-1.03% (inactive)
16,CN1CC[C@H](c2c(O)cc(O)c3c(=O)cc(-c4ccccc4Cl)oc23)[C@H](O)C1 [alvocidib],7.55% (inactive)
17,COc1ccc(-c2nc(-c3ccc(-c4cccc(Cl)c4)o3)[nH]c2-c2ccc(OC)cc2)cc1 [neurodazine],4.87% (inactive)
18,Cc1ccc(C(C)C)c(O)c1 [thymol],-2.75% (inactive)
19,CCCC(=O)Nc1cccc(NC(=O)c2ccccc2Br)c1,0.94% (inactive)
20,O/N=C/c1cc[n+](COC[n+]2ccc(/C=N/O)cc2)cc1 [obidoxime],-1.56% (inactive)

row,SMILES,inhibition of SARS-CoV-2 cytopathic effect
1,O=C(Nc1cccc2c(=O)cc(-c3nnn[nH]3)oc12)c1ccc(OCCCCc2ccccc2)cc1 [pranlukast],0.47% (inactive)
2,c1cnc(NCc2ccc(CNc3ncccn3)cc2)nc1,-0.65% (inactive)
3,COc1ccc(-c2nc(C(=O)N3CCN(C)CC3)sc2-c2ccc(OC)cc2)cc1,-0.57% (inactive)
4,N#Cc1ccnc(N2C(=O)CC[C@H]2C(=O)N(c2cncc(F)c2)[C@H](C(=O)NC2CC(F)(F)C2)c2ccccc2Cl)c1 [ivosidenib],0.3% (inactive)
5,COc1cc2nccc(Oc3ccc(NC(=O)Nc4ccc(F)cc4F)c(F)c3)c2cc1OC,4.46% (inactive)
6,O=C1c2ccccc2-c2n[nH]c3cccc1c23 [pyrazolanthrone],-1.61% (inactive)
7,COc1ccc(Br)cc1S(=O)(=O)NC(=O)/C=C/c1ccccc1Cc1ccc2ccccc2c1,1.93% (inactive)
8,O=C(NCc1ccc2c(c1)OCO2)c1c(Cl)cccc1Cl [alda-1],-2.66% (inactive)
9,CC(C)n1cnc2c(C(=O)N[C@H]3CN4CCC3CC4)cc(Cl)cc21,-1.13% (inactive)
10,Nc1cc(C(F)(F)F)c(-c2nc(N3CCOCC3)nc(N3CCOCC3)n2)cn1,1.97% (inactive)
11,Cc1ccc(NC(=O)C2(c3ccc4c(c3)OC(F)(F)O4)CC2)nc1-c1cccc(C(=O)O)c1 [lumacaftor],-1.4% (inactive)
12,OCCCNc1ccccc1 [3-anilinopropan-1-ol],-0.59% (inactive)
13,CC(C)(C)[C@H]1CC[C@H](CC2=C(O)C(=O)c3ccccc3C2=O)CC1 [buparvaquone],2.36% (inactive)
14,CN(C)CCn1cc(S(=O)(=O)c2cccc(F)c2)c2cccnc21,1.09% (inactive)
15,COCCc1ccc(OCC(O)CNC(C)C)cc1 (stereo not drawn) [metoprolol],-0.12% (inactive)
16,CNC(=O)[C@H]1O[C@@H](n2cnc3c(NCc4cccc(I)c4)ncnc32)[C@H](O)[C@@H]1O,-0.04% (inactive)
17,O=C(c1ccc(Nc2nccc(-c3cc4ccccc4s3)n2)cc1)N1CCC(N2CCCC2)CC1,-1.73% (inactive)
18,O=C(O)CCNc1cc(N2CCc3ccccc3CC2)nc(-c2cccnc2)n1,1.71% (inactive)
19,COc1ccc2c(c1)[C@]13CCCC[C@@H]1[C@H](C2)N(C)CC3 [dextromethorphan],0.6% (inactive)
20,CC[C@@]1(O)C(=O)OCc2c1cc1n(c2=O)Cc2cc3ccccc3nc2-1 [camptothecin],-1.93% (inactive)
